# Source: ChEMBL document CHEMBL3988442, “University of Dundee, Small-Polar-MMV Screening Library” (2021)
# Out of some 48,000 compounds screened, about 13,000 (27%) showed an effect of 50% or more. The list shows a part of the results.
# Test system: Wolbachia pipientis
# Assay: Anti-Wolbachia Cell-Based Screen
# Type: functional
# Set-up: scale not given: in the data most compounds retested in dose-response had high values
# Conditions: 5 µM
row,SMILES,Percent Effect [%]
1,c1ccc(-n2nnnc2CN2CCCC(Cn3cncn3)C2)cc1 (stereo not given),0.4093
2,O=C(c1ccc[nH]1)N1Cc2nccn2CC(Cn2ncccc2=O)C1 (stereo not given),107.9
3,C1CC1c1nsc(N2CCN(C3CC3)CC2)n1,-1.801
4,Cc1ccc(NC(=O)Cn2cc(I)cn2)cc1,92.57
5,COc1ncccc1C(=O)Nc1nc2c(s1)CN(S(=O)(=O)C1CC1)CC2,-5.987
6,Cn1cccc1C(=O)N1CCC(c2nccn2Cc2ccncc2)CC1,14.15
7,COc1ccc(CN2CCN(C(=O)N(C)C)[C@@H]3CS(=O)(=O)C[C@@H]32)cc1F,-14.55
8,COCCN1CCc2cc(C(=O)NC(C)C)c(NCC3CC3)nc2CC1.O=C(O)C(F)(F)F.O=C(O)C(F)(F)F,103.7
9,Cc1ccc(N2CC[C@H](OCC3CC3)[C@@H]2Cc2ccncc2)nn1,112.9
10,Cc1cc(C)c2nc(CNC3CCNC3=O)cc(O)c2c1 (stereo not given),-8.98
11,CCN(C)C(=O)c1ccc(N2CCC(Oc3cccc(F)c3)CC2)nc1,-6.141
12,O=C(CCc1nc2cccnc2[nH]1)Nc1cccnc1,5.191
13,CC(C)OCCN1CCC(Nc2ncccn2)CC1,110.1
14,O=C(c1cc2c(s1)CCCC2)N1CCCC1Cn1cccn1 (stereo not given),141.2
15,COc1ccccc1OCC(=O)Nc1ncccc1OC(F)F,-1.305
16,CC(C)Cc1cc(C(=O)NCC2CCN(c3ccccc3F)C2)on1 (stereo not given),-10.11
17,COc1cc(OC)cc(-c2cccc3c2OC(CN)C3)c1 (stereo not given),2.272
18,Clc1ccc2nc(N3CCC(NCCCC4CCOC4)CC3)sc2c1 (stereo not given),5.411
19,COc1ccccc1OC1CN(C(=O)C2CNCC(=O)N2)C1 (stereo not given),3.442
20,CNC(=O)C1Cn2ccnc2C2(CCN(C(=O)CC3CCCC3)CC2)O1.O=C(O)C(F)(F)F (stereo not given),-0.06928
21,CNC(=O)CN1CCC(CN(C)Cc2ccc(C)cc2C)CC1,95.31
22,CC(C)n1c(=O)c2ccccc2n(CCCN(C)C)c1=O.Cl,74.16
23,CNC(=O)C1(c2cnccn2)CCCN1C(=O)c1ccc(OC)cc1 (stereo not given),106.6
24,O=C(c1ccccn1)N1CCCN(Cc2nnc(C3CC3)o2)CC1,-3.394
25,CNc1cccc(C2CCCN(C(=O)c3cscn3)C2)n1 (stereo not given),98.56
26,CCOC(=O)N1CCN(c2nc(NC)c3ccccc3n2)CC1,-5.868
27,COCCC(=O)NCCc1nc(N(C)C)ncc1-c1ccncc1,140.1
28,COCc1cccc(NC(C)C(=O)N(C)Cc2ccccc2)c1 (stereo not given),-9.622
29,Cc1noc(CCCc2nc(C3CCOC3)no2)n1 (stereo not given),78.93
30,CCC(O)CN1CCN(C(=O)c2ccn(-c3cccc(F)c3)n2)CC1 (stereo not given),-17.79
